CHRM1 PAM: human CHRM1 positive allosteric modulation | CHO-K1 hM1, Fluo-8 calcium fluorescence, ACh EC20; 0% = ACh EC20, 100% = maximal ACh | activation, % at 3 µM | 360,000 compounds, 0.088% hits; in the data active = activation above about 19%, passing the limit was not always enough
Target sequence (P11229 whole entry, looked up): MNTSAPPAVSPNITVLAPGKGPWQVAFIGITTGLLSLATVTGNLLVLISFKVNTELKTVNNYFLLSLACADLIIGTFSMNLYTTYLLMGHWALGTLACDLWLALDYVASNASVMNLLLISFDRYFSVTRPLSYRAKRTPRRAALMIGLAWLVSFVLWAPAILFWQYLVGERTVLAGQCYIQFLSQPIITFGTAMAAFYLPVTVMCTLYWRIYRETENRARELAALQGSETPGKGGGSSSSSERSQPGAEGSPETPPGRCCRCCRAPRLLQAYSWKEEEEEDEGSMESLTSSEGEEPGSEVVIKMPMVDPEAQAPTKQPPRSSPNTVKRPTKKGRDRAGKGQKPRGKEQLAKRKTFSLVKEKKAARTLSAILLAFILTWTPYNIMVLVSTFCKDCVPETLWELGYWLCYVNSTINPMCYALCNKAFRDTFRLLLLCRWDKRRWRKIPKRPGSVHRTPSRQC
M1 ag: human M1 muscarinic receptor agonism. activation, % at 3 µM. AID 588814. P11229. CHO-K1 hM1, Fluo-8 calcium fluorescence, agonist mode; 0% DMSO, 100% acetylcholine EC100. 360,000 compounds, 0.33% hits;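 active = activation above the run's mean compound activation plus 3 SD, cut at about 16% in these data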;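 also: peak over basal fluorescence ratio within a 140 s kinetic read after compound addition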
M1 antag: antagonists of human M1 muscarinic receptor; 360,000 compounds, 1.3% hits; AID 588852; CHO-K1 hM1, Fluo-8 calcium fluorescence, ACh EC80 antagonist; inhibition, % at 3 µM;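 active = percent inhibition above its own plate's cutoff, namely the mean of that plate's compound wells plus 3 SD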;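 also: peak over basal fluorescence ratio during 140 s after agonist addition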
CHO-K1 Ca antag: counter-screen for M1 antagonists: effect in parental CHO-K1 cells | ATP-induced calcium, Fluo-8 fluorescence | inhibition, % at 3 µM | 360,000 compounds, 0.6% hits | AID 602250;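 active = inhibition above a per-plate cutoff, the plate's mean sample inhibition plus 3 SD, cut at about 24% in these data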
M1 PAM parental: counter-screen for M1 PAMs: effect in parental CHO-K1 cells | ATP EC20, Fluo-8 calcium fluorescence; 0% at ATP EC20, 100% at ATP max | activation, % at 3 µM | 360,000 compounds, 0.02% hits | AID 602247;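 active = activation above the run cutoff, the mean activation of all test compounds plus 3 SD, cut at about 40% in these data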;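 also: peak over basal fluorescence ratio in a 140 s read after ATP addition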
M1 ag parental: M1 agonist counterscreen hit in parental CHO-K1 cells; AID 602248; Fluo-8 calcium fluorescence; scaled to maximal ATP response, vehicle zero; activation, % at 3 µM; 360,000 compounds, 0.48% hits; in the data active = activation above about 15%;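 also: untransfected CHO-K1 host cells lacking M1 receptor as counterscreen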
Large screens that a line does not name were inactive. Most compounds without a hit are left out; they make up all but 2.3% or so of the library.

CC(C)NC(=O)N(C)C[C@@H]1OCc2cn(nn2)CCCC(=O)N([C@H](C)CO)C[C@H]1C	none
O=C1NC(Cc2c[nH]c3ccccc23)C(=O)N1Cc1ccccc1 (centres undefined)	none
CC(C)c1cccc(C(C)C)c1OCCCCN1CCCC1	M1 antag 33
CCOC(=O)C1=CCC(c2ccc(Cl)cc2)N(S(=O)(=O)c2ccc(C)cc2)C1 (centres undefined)	none
CCC(C)[C@H]1COCCS(=O)(=O)N1Cc1ccc(Br)cc1 (some centres undefined)	none
O=C(c1cc(COc2cccc(C(F)(F)F)c2)on1)N1CCC(Oc2cccnc2)CC1	M1 antag 37, CHO-K1 Ca antag 24
Cn1c(=O)c2sccc2n(Cc2ccccc2)c1=O	none
O=c1cc(NS(=O)(=O)c2ccccc2)nc(SCc2c(Cl)cccc2Cl)[nH]1	none
COc1ccc(CCNC(=O)c2cc3sc(Cl)cc3n2C)cc1OC	CHO-K1 Ca antag 24
COc1cc2c(cc1NC(=O)C(C)OC(=O)C1CC(=O)N(Cc3ccco3)C1)oc1ccccc12 (centres undefined)	CHO-K1 Ca antag 29
O=C(COc1ccc(Br)cc1CNCCc1ccccc1)NCc1ccccc1	M1 antag 36
COc1ccc(-c2csc(Nc3ccc(S(=O)(=O)Nc4cc(C)on4)cc3)n2)cc1C	M1 antag 46.2
CCOC(=O)c1ccc(N2C(=O)C(O)=C(C(C)=O)C2c2ccc([N+](=O)[O-])cc2)cc1 (centres undefined)	none
OC(CNCCc1ccc(C(F)(F)F)cc1)COC(c1ccccc1)c1ccccc1 (centres undefined)	M1 antag 76
CC(C(=O)N1CCN(c2ccccc2)CC1)c1ccc([N+](=O)[O-])cc1 (centres undefined)	none
O=Nc1c(O)n(Cc2cccc(Cl)c2)c2ccccc12	CHRM1 PAM 26, M1 ag 20
COc1cc(NC(=O)COc2cc(O)c3c(c2)OC(C)(C)CC3=O)cc(OC)c1OC	M1 antag 51.5, CHO-K1 Ca antag 36.8, M1 ag parental 18.2
CC(Nc1ncnc2ccccc12)c1ccccc1 (centres undefined)	M1 antag 27, CHO-K1 Ca antag 24
CCN(CC)S(=O)(=O)c1cccc(C(=O)NCC(c2ccccc2)N(C)C)c1 (centres undefined)	M1 antag 55
CCOC(=O)c1csc(NC(=O)c2ccc(S(=O)(=O)N(CC)CC)cc2)n1	M1 ag parental 15
COc1ccc(CNC(=O)COc2ccc(S(=O)(=O)N3CCOCC3)cc2)cc1	none
O=C(NCCc1cn2ccccc2n1)c1cc(COc2ccc3ncccc3c2)on1	CHO-K1 Ca antag 33, M1 ag parental 19
CCOc1ccccc1C(=O)Nc1ccc(S(=O)(=O)Nc2nccc(C)n2)cc1	none
S=c1[nH]nc(-c2cccs2)n1/N=C/c1c(Cl)cccc1Cl	M1 ag 20
Cc1ccc(C2C(C#N)=C(N)SC(N)=C2C#N)cc1	none
CC(=O)NCCC(=O)Nc1ncc(S(=O)(=O)c2ccc([N+](=O)[O-])cc2)s1	none
Cc1cccc(NS(=O)(=O)c2cccc(C(=O)NCC(c3ccc(F)cc3)N3CCOCC3)c2)c1 (centres undefined)	none
COC(=O)c1sc(S(=O)(=O)N2CCCCC2)c(C(=O)OC)c1C	M1 antag 21
CC(=O)c1cccc(-c2ccnc3c2CC(C(=O)NCc2ccco2)O3)c1 (centres undefined)	none
COc1ccc(CN2CCN(C(=O)c3ccccc3C(=O)c3ccccc3)CC2)cc1OC	none
CCN(CC(=O)NC(C)(C)C)C(=O)CCl	none
Nc1ncnc2c1ncn2[C@@H]1O[C@H](C(=O)N[C@H]2c3ccccc3C[C@H]2O)[C@@H](O)[C@H]1O	none
CCOC(=O)C1CCCN(C(=O)c2cccc(S(=O)(=O)N(C)c3ccc(C)cc3)c2)C1 (centres undefined)	M1 antag 37
O=C(Nc1ccc(N2CCN(c3ccc(C(F)(F)F)cn3)CC2)nc1)c1cccs1	none
Cc1ccccc1NS(=O)(=O)c1nnc(NC(=O)c2ccccc2C)s1	none
COc1cc(C(=O)NCC(c2ccco2)N2CCCC2)ccc1OCc1ccc(Cl)cc1Cl (centres undefined)	M1 antag 49
Cc1ccc(S(=O)(=O)Nc2ncc(C(F)(F)F)cc2Cl)cc1	none
COc1ccc(S(=O)(=O)NCCc2ccccc2)cc1	M1 antag 29
Cc1nc2ccc(C(=O)N3CCN(c4ccccc4)CC3)cn2c1N(C)C(=O)CCc1ccccc1	none
O=C(NCc1ccccc1)c1ccc(CN2CCOCC2)cc1	none
COc1ccccc1CNC(=O)COC(=O)C1CCN(S(=O)(=O)c2ccccc2)CC1	none
O=C(CCN1C(=O)NC2(CCCC2)C1=O)Nc1cccc(S(=O)(=O)N2CCOCC2)c1	none
CC1(c2ccc(OC(F)F)cc2)NC(=O)N(CC(=O)Nc2cccnc2Cl)C1=O (centres undefined)	M1 ag 43.9, M1 ag parental 33.0
Cc1ccc(Cl)c(OCCCCN(C)Cc2ccccc2)c1	M1 antag 37
Cc1ccccc1C(C)NC(=O)COC(=O)Cn1cc(C(F)(F)F)ccc1=O (centres undefined)	none
Cc1ccc(S(=O)(=O)CCC(=O)Nc2ccc(F)cc2)cc1	none
CC(C)NC(=O)c1ccc2c(=O)n(C3CCCC3)c(=S)[nH]c2c1	none
C(#Cc1ccccc1)C[N+]1(CC#Cc2ccccc2)CCCC1	M1 antag 39
CC1=C(C)/C(=N\OS(=O)(=O)c2ccccc2)C=CC1=O	M1 antag 21, CHO-K1 Ca antag 37
COCCNCC(=O)Nc1ccc(OC(F)(F)F)cc1	none
COc1cccc(/C=C2\SC(=S)N(CCCC(=O)N3CCCCC3CCO)C2=O)c1 (centres undefined)	M1 ag parental 15.3
COc1ccc(C(C)(NC(C)=O)c2nc(/C=C/c3ccccc3)cs2)cc1 (centres undefined)	CHO-K1 Ca antag 31.7
COC(=O)CSc1nnc2n(-c3ccc(OC)cc3)c(=O)c3c4c(sc3n12)CCCCC4	CHO-K1 Ca antag 24
CCc1nn(C(CC)C(=O)NCc2cccc(OC)c2OC)c(=O)c2cc3occc3n12 (centres undefined)	none
Cc1csc(NC(=O)CSc2nc(=O)n(CCN(C)C)c3c2CCCC3)n1	none
CN(C)CCCn1c(SCC(=O)N2CC(=O)Nc3ccccc32)nc2ccccc2c1=O	none
CCN1C[C@@H]2[C@@H]3C(=O)N(C)C(=O)[C@@H]3[C@](Cc3ccccc3)(C(=O)OC)N2C1=NC1CCCCC1	none
Oc1ccc(C23CCCC2C2(CCCC2)c2ccc(O)cc2O3)c(O)c1 (centres undefined)	M1 ag 40, M1 antag 38, M1 ag parental 24
CN(C)C(CNC(=O)c1cc(S(=O)(=O)N(C)Cc2ccccc2)ccc1Cl)c1ccco1 (centres undefined)	M1 antag 31

Compound activity (PubChem BioAssay)
